# Screening results as filed in PubChem.
# Rab9 prom act: activators of Rab9 promoter. Huh7 Rab9 promoter-luciferase reporter, luminescence, 24 h. Potency, µM (highest dose often 9.22 µM), hits mostly activators. 320,000 tested, 2.8% active; also: nearly all actives have a fitted effect of over 60% in size
#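 Rab9 promoter-driven luciferase in stably transfected Huh7 cells; 1500 cells/well rested 2 h, exposed to compound in DMSO for 24 h at 37 °C, 5% CO2. Luminescence read 10 min after adding luciferase reagent at ambient temperature.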
# FLuc counter: inhibits or activates purified firefly luciferase, miR-21 counter-screen. P08659. purified FLuc, Km substrates, luminescence inhibition. Potency, µM (doses to about 57.5 µM), most hits filed as inhibitors. 360,000 tested, 6.9% active. AID 588342; also: nearly all actives have a fitted effect of over 55% in size
# Target sequence (P08659 whole entry, looked up): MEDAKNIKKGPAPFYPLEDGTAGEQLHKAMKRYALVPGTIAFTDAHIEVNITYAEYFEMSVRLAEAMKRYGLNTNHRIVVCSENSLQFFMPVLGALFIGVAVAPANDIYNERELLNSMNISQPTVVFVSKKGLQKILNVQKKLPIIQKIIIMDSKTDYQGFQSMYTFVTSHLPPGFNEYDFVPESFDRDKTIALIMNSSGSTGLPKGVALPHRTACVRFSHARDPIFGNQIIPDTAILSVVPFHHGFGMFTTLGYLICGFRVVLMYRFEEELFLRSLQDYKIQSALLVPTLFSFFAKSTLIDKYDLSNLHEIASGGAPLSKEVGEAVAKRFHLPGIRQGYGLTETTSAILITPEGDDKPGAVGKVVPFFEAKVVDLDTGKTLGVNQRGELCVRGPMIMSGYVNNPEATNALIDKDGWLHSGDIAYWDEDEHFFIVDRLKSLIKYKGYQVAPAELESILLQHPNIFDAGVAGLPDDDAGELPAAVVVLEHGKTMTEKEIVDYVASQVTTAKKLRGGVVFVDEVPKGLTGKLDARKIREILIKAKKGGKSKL
#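 Purified P. pyralis luciferase, 10 nM final, with Km-level 10 uM D-luciferin and 10 uM ATP in 50 mM Tris acetate pH 7.5, 10 mM Mg acetate, 0.01% Tween-20, 0.05% BSA; 6-point qHTS titration about 60 µM downward; luminescence read.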
# KinaseGlo FLuc: counter-screen: inhibitors of Kinase-Glo firefly luciferase. Q27757. Kinase-Glo luciferase, ATP luminescence, 8 min. Potency, µM (doses to about 38.3 µM), actives largely listed as inhibitors. 200,000 tested, 0.28% active. AID 1379; also: nearly all actives have a fitted effect of over 60% in size
#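 Recombinant Kinase-Glo luciferase, 10 uM ATP (linear range), luciferin; imidazole pH 7.2 / KCl / MgCl2 / Tween / BSA buffer; 8 min RT; luminescence.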
# ELG1 genotox: induces genotoxicity in HEK293T cells with luciferase-tagged ELG1; HEK293T ELG1-luciferase reporter, luminescence, 16 h; Potency, µM (top dose mostly 46 µM), usual class: activators; 330,000 tested, 1.3% active; AID 504466; also: nearly all actives have a fitted effect of over 60% in size
#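 HEK293T cells expressing luciferase-tagged ELG1 were exposed to compound or DMSO vehicle for 16 hr at 37 °C and 5% CO2. Luciferase activity was then measured with ONE-Glo after 30 min at room temperature.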
# SMN2 splice up: increases expression of the SMN2 splice variant; HEK293 SMN2-luciferase splicing reporter, luminescence, 30-36 h; Potency, µM (highest dose often 46.1 µM), usual class: activators; 210,000 tested, 2.8% active; AID 1458; also: nearly all actives have a fitted effect of over 55% in size
#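 qHTS luciferase splicing reporter: luminescence rises when SMN2 exon 7 is included in transfected HEK293 cells. Compound exposure lasted 30-36 h at 37C, with 4.5 mM final sodium butyrate as control, followed by a ONE-Glo read.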
# NPC1 prom act: activates the NPC1 promoter; Huh7 NPC1 promoter luciferase reporter, 24 h; Potency, µM (series often up to 9.22 µM), actives largely listed as activators; 320,000 tested, 2.4% active; also: nearly all actives have a fitted effect of over 60% in size
#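 Stably transfected Huh7 (NPC1 promoter→luciferase), 1500 cells/well in Opti-MEM + 10% FBS, 2 h settle, then compound 24 h at 37 °C. Luminescence after 10 min with Amplite reagent.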
# Hits are given with their value; - = inactive; ? = inconclusive; . = no result shown; [ ] = another dose, or the depositor's remark. A selection: hits, their analogues and other compounds. The true share with any hit is near 7.5%. Calls follow the shape of the dose curve; as a rule, active = well fitted curve in the direction sought with a large enough effect; inconclusive = small, poorly fitted or top-dose-only effect, or another doubt; inactive = no such curve, though single readings can be large; an effect the other way counts as inactive or inconclusive.
SMILES,Rab9 prom act,FLuc counter,KinaseGlo FLuc,ELG1 genotox,SMN2 splice up,NPC1 prom act
O=C(N/N=C/c1ccccc1O)c1cccc(C(F)(F)F)c1,-,?,-,?,-,-
CCCC[P+](CCCC)(CCCC)Cc1ccc(NC(=O)[C@@H](Cc2ccc3ccccc3c2)NC(=NC2CCCCC2)NC2CCCCC2)cc1,.,.,-,.,.,.
Cc1[nH]nc(-c2ccc(O)cc2O)c1-c1nc2ccccc2s1,-,-,-,-,-,-
C=CCn1c2ccccc2c(=O)c2cc(C#Cc3ccsc3)ccc21,-,0.67µM,.,-,.,-
CCOc1ccc(NC(=O)CCC(=O)NNC(=O)c2ccco2)cc1,-,-,-,-,-,-
CCc1ccc(-c2cc(C(=O)N/N=C/c3c[nH]c4ccccc34)[nH]n2)cc1,-,4.3µM,-,-,-,-
Fc1ccc(-c2cnn3c(-c4ccncc4)ccnc23)cc1,0.398µM,1.2µM,-,-,4.47µM,0.355µM
CC(=O)NCCc1nc2cc(NC(=O)c3cccs3)ccc2n1C,4.5µM,?,-,-,.,?
Cc1noc(NS(=O)(=O)c2ccc(N/C=C\C(=O)c3ccncc3)cc2)c1C,-,-,-,-,-,-
O=C(O)c1nc2ccccc2nc1C(=O)O,-,21µM,-,?,?,-
CC(=O)c1ccc(NC(=O)c2cc3nc4c(c(C(F)(F)F)n3n2)CCCC4)cc1,?,?,-,-,-,-
CCOc1ccccc1OCCCOc1ccc(C)cc1Cl,?,10.7µM,.,-,.,-
O=C(NCCc1ccccc1Cl)c1cc2ccccn2n1,.,12µM,.,.,.,.
Cc1[nH]c2ccccc2c1/C=C(\C#N)C(=O)NCC1CCCO1 (stereo not given),-,?,-,-,.,-
CCN1CCN(S(=O)(=O)c2ccc(Cl)c(C(=O)NC3CC3)c2)CC1,-,-,.,-,.,-
COc1ccc(Nc2oc(-c3cccs3)nc2C#N)cc1,3.16µM,4.78µM,-,?,?,?
O=C(Nc1ccc2oc(-c3ccncc3)nc2c1)c1ccc2c(c1)OCO2,-,?,.,-,.,-
Cc1cc(NC(=O)CSc2ccc(-c3nc4cc(C)c(C)cc4[nH]3)cn2)no1,0.45µM,0.19µM,?,?,-,2µM
COc1ccc(/C=N/n2c(C)nc3ccccc3c2=O)cc1OC,-,-,.,-,.,-
COC(=O)c1ccc(NC(=O)c2ccccc2NS(C)(=O)=O)cc1,-,12µM,-,-,-,-
CCc1c(C)nc(SCC(=O)Nc2ccc3c(c2)OCCO3)[nH]c1=O,-,?,-,-,.,-
O=C(Nn1cnnc1)c1cc2c(s1)CCCC2,-,21.3µM,-,-,-,-
Nc1nc(N)nc(-c2ccc(Cl)c(Cl)c2)n1,?,4.8µM,.,-,.,2µM
O=C1ON=C(c2ccc(Cl)cc2)/C1=C/c1ccc(O)cc1,-,11µM,-,?,-,-
Cc1nc(Nc2nc3ccccc3o2)nc2c1CCC2,?,1.69µM,?,?,2µM,?
SMILES,Rab9 prom act,FLuc counter,KinaseGlo FLuc,ELG1 genotox,SMN2 splice up,NPC1 prom act
CCc1ccccc1NC(=S)N(Cc1ccc(OC)cc1)CC1CCC(C(=O)O)CC1 (stereo not given),-,-,.,-,.,-
Cc1ccc2nc(NC(=O)COC(=O)c3ccc(Br)o3)sc2c1,?,26.9µM,-,-,-,?
COc1ccc(Nc2nc(-c3ccc(OC)cc3)c(CCC(=O)O)s2)cc1,-,?,.,-,.,-
COc1ccc(-c2cc(C(=O)NCC3CCCO3)c3ccccc3n2)c(OC)c1 (stereo not given),-,-,.,-,.,-
CCC(=O)NNc1nc2c(F)cc(F)cc2s1,-,-,-,-,-,-
COc1ccc(C(=O)Nc2cc(OC)cc(OC)c2)cc1,1.8µM,4.8µM,-,?,25µM,2µM
Cc1ccccc1-c1ccc(C(=O)NCc2ccccc2)o1,-,27µM,-,-,-,-
Cc1cc(O)c(C(=O)/C=C/c2ccc(Cl)cc2)c(=O)o1,-[1.84 µM],2.1µM,.,-,.,-
CC1CCN(C(=S)Nc2ccc(SC(F)F)cc2)CC1,-,1.07µM,-,-,22.4µM,?
CC(CNC(=O)c1ccc2c(c1)nc1n2CCCCC1)c1ccccc1 (stereo not given),.,21µM,.,.,.,.
